Source: PubChem BioAssay (Tox21)
Records with an inconclusive call do not appear. The source made the active and inactive calls. Calls come from the whole dose curve; as a rule, active = well fitted curve in the direction sought with a large enough effect in the repeat runs; inconclusive = weak or mixed curves; inactive = no such curve, though single readings can be large; an effect the other way counts as inactive or inconclusive.

How the values were obtained:
[1] = qHTS RealTime-Glo MT Cell Viability Assay in HepG2 cells - 40 hour (AID 1224870); note: nearly all actives have a fitted effect of over 50% in size
Method in brief: (§1)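 HepG2 cells mixed with RealTime-Glo MT reagents (NanoLuc plus cell-permeant prosubstrate) were seeded at 600 cells/well, incubated 5 h at 37 C/5% CO2, then pinned with compounds in DMSO; nonlytic luminescence tracked viability during 40 h treatment.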

[2] = A CellTox Green Cytotoxicity Assay to monitor cytotoxicity in HEK293 cells - 40 hour (AID 1224871); note: nearly all actives have a fitted effect of over 45% in size
Method in brief: (§2)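 Seeding of HEK293 cells together with cytotoxicity dye preceded a 5 h incubation at 37 C/5% CO2. Test compounds in DMSO were then added and fluorescence monitored across 40 h.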

[3] = qHTS RealTime-Glo MT Cell Viability Assay in HEK293 cells - 16 hour (AID 1224872); note: top concentration of the series differs between compounds; nearly all actives have a fitted effect of over 50% in size
Method in brief: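 Nonlytic real-time viability readout: viable cells convert prosubstrate to NanoLuc substrate, giving luminescence proportional to live cell number. HEK293, 600 cells/well, compound added after 5 h, continuous culture at 37 C.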

[4] = qHTS RealTime-Glo MT Cell Viability Assay in HepG2 cells - 8 hour (AID 1224873); note: nearly all actives have a fitted effect of over 55% in size
Method in brief: as §1

[5] = qHTS RealTime-Glo MT Cell Viability Assay in HEK293 cells - 40 hour (AID 1224874); settings: RealTime-Glo luminescence; max response: hits give low values; note: nearly all actives have a fitted effect of over 50% in size
Method in brief: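 Tox21 screen in HEK293 using RealTime-Glo MT chemistry, with cells and reagent co-dispensed. Luminescence proportional to viable cell number was captured at intervals during 40 h compound exposure at 37 C.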

[6] = A CellTox Green Cytotoxicity Assay to monitor cytotoxicity in HEK293 cells - 24 hour (AID 1224875); note: series mostly up to about 77 µM; nearly all actives have a fitted effect of over 45% in size
Method in brief: as §2

[7] = A CellTox Green Cytotoxicity Assay to monitor cytotoxicity in HepG2 cells - 16 hour (AID 1224876); note: nearly all actives have a fitted effect of over 45% in size
Method in brief: (§3)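 Nonlytic assay: viable cells exclude the dye, so fluorescence scales with cell death. HepG2 at 600 cells/well, compounds added after 5 h, signal read across 40 h.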

[8] = qHTS RealTime-Glo MT Cell Viability Assay in HepG2 cells - 32 hour (AID 1224877); note: nearly all actives have a fitted effect of over 55% in size
Method in brief: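 Luminescence read-out: viable HepG2 cells reduce a prosubstrate to a NanoLuc substrate, giving a signal proportional to live cell number. Reads taken at 0, 8, 16, 24, 32 and 40 h of compound exposure at 37 C.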

[9] = A CellTox Green Cytotoxicity Assay to monitor cytotoxicity in HepG2 cells - 24 hour (AID 1224878); note: nearly all actives have a fitted effect of over 45% in size
Method in brief: as §3

[10] = A CellTox Green Cytotoxicity Assay to monitor cytotoxicity in HepG2 cells - 40 hour (AID 1224879); note: nearly all actives have a fitted effect of over 40% in size
Method in brief: as §3
% is set by controls: 0 for no effect and ±100 for the full control effect.

CCOC(=O)[C@H](CCc1ccccc1)N[C@@H](C)C(=O)N1C(=O)N(C)C[C@H]1C(=O)O
inactive: outcome [1] | Potency [2] | Potency [3] | outcome [4] | max response [5] 1.75% | outcome [6] | outcome [7] | outcome [8] | outcome [9] | Potency [10]

CC(C)CC(=O)O
inactive: outcome [1] | Potency [2] | Potency [3] | outcome [4] | max response [5] 6.56% | outcome [6] | outcome [7] | outcome [8] | outcome [9] | Potency [10]

CCCCCCCCOS(=O)(=O)O
inactive: outcome [1] | Potency [2] | Potency [3] | outcome [4] | max response [5] 2.61% | outcome [6] | outcome [7] | outcome [8] | outcome [9] | Potency [10]

O=C1CCCC(=O)O1
inactive: outcome [1] | Potency [2] | Potency [3] | outcome [4] | max response [5] 15.9% | outcome [6] | outcome [7] | outcome [8] | outcome [9] | Potency [10]

CC(C)(C)c1cc(CCC(=O)NN)cc(C(C)(C)C)c1O
inactive: outcome [1] | Potency [2] | Potency [3] | outcome [4] | max response [5] -14% | outcome [6] | outcome [7] | outcome [8]

CC[C@H](C)C(=O)O[C@H]1C[C@H](O)C=C2C=C[C@H](C)[C@H](CC[C@@H](O)C[C@@H](O)CC(=O)O)[C@H]21
inactive: outcome [1] | Potency [2] | Potency [3] | outcome [4] | max response [5] 13.5% | outcome [6] | outcome [7] | outcome [8] | outcome [9] | Potency [10]

CCCCCCCCCCCCCC
inactive: outcome [1] | Potency [2] | Potency [3] | outcome [4] | max response [5] 3.06% | outcome [6] | outcome [7] | outcome [8] | outcome [9] | Potency [10]

N[C@@H](CCC(=O)Nc1ccc([N+](=O)[O-])cc1)C(=O)O
inactive: outcome [1] | Potency [2] | Potency [3] | outcome [4] | max response [5] -16.1% | outcome [6] | outcome [7] | outcome [8] | outcome [9] | Potency [10]

CCOC(=O)/C=C/c1ccccc1
inactive: outcome [1] | Potency [2] | Potency [3] | outcome [4] | max response [5] -4.48% | outcome [6] | outcome [7] | outcome [8] | outcome [9] | Potency [10]

CCC(C)NC(N)=O (stereo not drawn)
inactive: outcome [1] | Potency [2] | Potency [3] | outcome [4] | max response [5] 0.218% | outcome [6] | outcome [7] | outcome [8] | outcome [9] | Potency [10]

COc1cc(NS(=O)(=O)c2ccc(N)cc2)nc(OC)n1
inactive: outcome [1] | Potency [2] | Potency [3] | outcome [4] | max response [5] 5.69% | outcome [6] | outcome [7] | outcome [8] | outcome [9] | Potency [10]

CC(C)NCC(O)COc1ccc(COCCOC(C)C)cc1 (stereo not drawn)
inactive: outcome [1] | Potency [2] | Potency [3] | outcome [4] | max response [5] 3.86% | outcome [6] | outcome [7] | outcome [8] | outcome [9] | Potency [10]

CN=C(NC#N)Nc1ccc(C2=NNC(=O)CC2C)cc1 (stereo not drawn)
inactive: outcome [1] | Potency [2] | Potency [3] | outcome [4] | max response [5] 11.7% | outcome [6] | outcome [7] | outcome [8] | outcome [9] | Potency [10]

On1nnc2ccccc21
inactive: outcome [1] | Potency [2] | Potency [3] | outcome [4] | max response [5] -15.2% | outcome [6] | outcome [7] | outcome [8] | outcome [9] | Potency [10]

CC(=O)N[C@@H](CCC(=O)O)C(=O)O
inactive: outcome [1] | Potency [2] | Potency [3] | outcome [4] | max response [5] 1.63% | outcome [6] | outcome [7] | outcome [8] | outcome [9] | Potency [10]

COc1cc(N)ccc1C
inactive: outcome [1] | Potency [2] | Potency [3] | outcome [4] | max response [5] 8.05% | outcome [6] | outcome [7] | outcome [8] | outcome [9] | Potency [10]

Cc1cc(C(C)(C)C)c(O)c(C)c1CC1=NCCN1
inactive: outcome [1] | Potency [2] | Potency [3] | outcome [4] | max response [5] 0.324% | outcome [6] | outcome [7] | outcome [8] | outcome [9] | Potency [10]

C=C1CC/C=C(\C)CC[C@@H]2[C@@H]1CC2(C)C
inactive: outcome [1] | Potency [2] | Potency [3] | outcome [4] | max response [5] 2.22% | outcome [6] | outcome [7] | outcome [8] | outcome [9] | Potency [10]

CC(C)C(=O)OCc1cccc(OC(=O)[C@@H]2N3C(=O)[C@@H](NC(=O)Cc4ccccc4)[C@H]3SC2(C)C)c1
inactive: outcome [1] | Potency [2] | Potency [3] | outcome [4] | max response [5] 0.269% | outcome [6] | outcome [7] | outcome [8] | outcome [9] | Potency [10]

C=COCCOCCOCCOC=C
inactive: outcome [1] | Potency [2] | Potency [3] | outcome [4] | max response [5] 1.1% | outcome [6] | outcome [7] | outcome [8] | outcome [9] | Potency [10]

Cc1cc(Cl)c(C)cc1Cl
inactive: outcome [1] | Potency [2] | Potency [3] | outcome [4] | max response [5] 6.26% | outcome [6] | outcome [7] | outcome [8] | outcome [9] | Potency [10]

O=C(NCCN1CCOCC1)c1ccc(Cl)cc1
inactive: outcome [1] | Potency [2] | Potency [3] | outcome [4] | max response [5] 5.6% | outcome [6] | outcome [7] | outcome [8] | outcome [9] | Potency [10]
